The full ranking holds about 68,000 sequences; the median of “fluorescence intensity (a.u.)” is about 9,100, and the highest 2% start at about 16,000. This is one part of a sample in which the highest values are shown more often than they occur.
These sequences were tested against OsWRKY34 (Oryza sativa, UniProt Q0JBA9 1-250) (assay: protein-binding microarray (RPBM); PBS, 2% BSA, 51.3 ng/ul salmon testes DNA, 50 uM zinc acetate, 200 nM TF, 25 C, 1 h; high values mean tight binding). Conditions: protein: recombinant; tags: N-terminal polyhistidine and DsRed monomer fusion (pET32a); label: CyDye5-dUTP incorporated in the synthesized complementary strand; 3' TTTTT single-stranded linker to array surface; dsDNA, one strand shown.
OsWRKY34, sequence (Q0JBA9 entry or part of it): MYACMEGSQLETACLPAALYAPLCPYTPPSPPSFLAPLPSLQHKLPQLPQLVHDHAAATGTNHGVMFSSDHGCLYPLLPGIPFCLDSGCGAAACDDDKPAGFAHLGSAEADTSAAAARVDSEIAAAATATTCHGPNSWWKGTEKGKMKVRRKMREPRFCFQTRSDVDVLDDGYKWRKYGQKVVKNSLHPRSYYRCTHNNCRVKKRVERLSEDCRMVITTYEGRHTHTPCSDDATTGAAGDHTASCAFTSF
Procedure, shortened: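 The binding signal is fluorescence intensity per array feature (arbitrary units). Readings came from an Axon 4000B scanner after a washed, 2% BSA-blocked, double-stranded custom Agilent array had been incubated for 1 h at 25 °C with 200 nM protein and 50 µM zinc acetate. The protein was a Ni–NTA-purified transcription factor fused N-terminally to polyhistidine and DsRed, expressed in E. coli BL21-CodonPlus.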
With “GTGCTCATCCGCCTCCTCGGGTCGTCTCCATCGACCTCCTCGGAGTCACCTAGTGCAG” the binding signal was 9120 fluorescence intensity (a.u.).
For “GCAGCATCACTCCATGTTCTCTCTTCCTACTCTCCATACTCGGAGTCACCTAGTGCAG”, the binding signal was 16800 fluorescence intensity (a.u.).
In the case of “TTGGCTCGAGGCGGGGCTGGTTGGTTGGTTGGTTTGGTGGCGGAGTCACCTAGTGCAG”, the binding signal is reported as 14600 fluorescence intensity (a.u.).
For “CGGGGCGGCTGGCTTGACGCGTCATCTTCCCCGCGAAAATCGGAGTCACCTAGTGCAG”, the binding signal was 14000 fluorescence intensity (a.u.).
In the case of “TACATTACTTCATATTTTTTTCTGTTTGTGATTTCTATTTCGGAGTCACCTAGTGCAG”, the binding signal is reported as 9740 fluorescence intensity (a.u.).
In the case of “GGTGGGAGCACGATGCGGGACGTGGGGTGGGATCGGAAGCCGGAGTCACCTAGTGCAG”, the binding signal is reported as 8590 fluorescence intensity (a.u.).
With “ATCACCGTCCCCGCTGCCGCCACCCGCCACTGCCGCAGCGCGGAGTCACCTAGTGCAG” the binding signal was 10800 fluorescence intensity (a.u.).
“CTATTCTTGTGTTTTTTTCTATGTTTAATCCTATGTTTTACGGAGTCACCTAGTGCAG” was tested, and the binding signal was 16600 fluorescence intensity (a.u.).
“TGACTCTATTTTTTCCTTCGGTCTGCTGTCTGCACTCTGGCGGAGTCACCTAGTGCAG” was tested, and the binding signal was 11300 fluorescence intensity (a.u.).
In the case of “ATAATAGGGTTATTCATAATATGGCAGGGTTTTTGGTTAGCGGAGTCACCTAGTGCAG”, the binding signal is reported as 10300 fluorescence intensity (a.u.).
For “GTCTACTATCCTCTTTCATTGTCTTTTTGTTGGTTGGTTTCGGAGTCACCTAGTGCAG”, the binding signal was 17600 fluorescence intensity (a.u.).
“GTCACTCCTACTCCCGCCACCACCGGCCCAATGGCGCCCCCGGAGTCACCTAGTGCAG” was tested, and the binding signal was 9660 fluorescence intensity (a.u.).
“TTCGCGCGCTGCTCGCTCGCTTGGTTGGTTGGTTGATTGCCGGAGTCACCTAGTGCAG” was tested, and the binding signal was 15200 fluorescence intensity (a.u.).
With “GCGGGGTTGGAGGAGGAGGAGGTGGTGGTGGTGGTGGTGGCGGAGTCACCTAGTGCAG” the binding signal was 15300 fluorescence intensity (a.u.).
With “CCTCGCCGAAGCCTCTCTACCTCTGTGTGTCTCTCTCTCCCGGAGTCACCTAGTGCAG” the binding signal was 8120 fluorescence intensity (a.u.).
In the case of “AATTTTTATATTGTTGACCTGCAGATCCTTATGTTGGACTCGGAGTCACCTAGTGCAG”, the binding signal is reported as 8260 fluorescence intensity (a.u.).
For “CGTTTTTTTTTTCATTCCATGTTTGCATTAGCTTCATTTCCGGAGTCACCTAGTGCAG”, the binding signal was 13400 fluorescence intensity (a.u.).
“CTTTCCTTGCGCTGTTCTTCGCTTCATCCATCCATCAGCTCGGAGTCACCTAGTGCAG” was tested, and the binding signal was 10800 fluorescence intensity (a.u.).
“CGGCCGTCCGCCATCTGCAAAAGGTGTTTTTTCACATGCCCGGAGTCACCTAGTGCAG” was tested, and the binding signal was 8560 fluorescence intensity (a.u.).
“ACGCCGTTGACTTTTTAAAATATGTTTGACCGTTTATCTTCGGAGTCACCTAGTGCAG” was tested, and the binding signal was 45700 fluorescence intensity (a.u.).
For “GATTTTTTTTTTCTCGTCTCCTCGTTTTTGCTTGCCTTTCCGGAGTCACCTAGTGCAG”, the binding signal was 19200 fluorescence intensity (a.u.).
For “GCAGTACACTGATACGATACAATCGTTGACTGTTTCAGGACGGAGTCACCTAGTGCAG”, the binding signal was 9230 fluorescence intensity (a.u.).
With “CTTGTGGATTTCGTTCGAGTTCTTGTGGTTTTGGATCGGGCGGAGTCACCTAGTGCAG” the binding signal was 9590 fluorescence intensity (a.u.).
In the case of “CCTCATGATGATGCCGAACGTCTCGACATTGACCGCGCCCCGGAGTCACCTAGTGCAG”, the binding signal is reported as 9370 fluorescence intensity (a.u.).
In the case of “ACCATCTCTCTCTCTCTCTCTGCATGCATATCTTCTCCTCCGGAGTCACCTAGTGCAG”, the binding signal is reported as 14300 fluorescence intensity (a.u.).
“CCCATCATGTGACTTCCATCCTTGTTCCTAGCTGCATGCACGGAGTCACCTAGTGCAG” was tested, and the binding signal was 9270 fluorescence intensity (a.u.).
“AGGGGAGGTAGGTAAGAAGATTGAACAGTGGAGGGTTGTACGGAGTCACCTAGTGCAG” was tested, and the binding signal was 9840 fluorescence intensity (a.u.).
In the case of “ATGGGGTATTTAGGATGGGCAATATTTTGGTAGTGAGGAGCGGAGTCACCTAGTGCAG”, the binding signal is reported as 9430 fluorescence intensity (a.u.).
“ATGTTTGTTTGGTTGACTGCACTTGGTCCGACGGATGAAACGGAGTCACCTAGTGCAG” was tested, and the binding signal was 8720 fluorescence intensity (a.u.).
With “TTGCATTTGAAGACATGTAGTGTGTAGGGTGGGTTCTATTCGGAGTCACCTAGTGCAG” the binding signal was 13500 fluorescence intensity (a.u.).
With “CAAACGTACTCCTACTCTCCAAGCAGCCTATATAAACCACCGGAGTCACCTAGTGCAG” the binding signal was 8590 fluorescence intensity (a.u.).
For “CACGATGATTGTTGCTGCACCATAGTCTCCATGTGTGTACCGGAGTCACCTAGTGCAG”, the binding signal was 8410 fluorescence intensity (a.u.).
“GTTGGTTGGTTGGTTGGTTGGCTTCTTCTCGGTTTGTTCGCGGAGTCACCTAGTGCAG” was tested, and the binding signal was 25000 fluorescence intensity (a.u.).
“AAGAAATCTCTTTGAAAAACTTGCATGCTAACTTGAGACGCGGAGTCACCTAGTGCAG” was tested, and the binding signal was 44900 fluorescence intensity (a.u.).
For “TTCGGTTTTTCTCTTCATCATTTCTCTTTATTTCTTTCTCCGGAGTCACCTAGTGCAG”, the binding signal was 9290 fluorescence intensity (a.u.).
In the case of “TGGTGTTTGGTTGGAGGGACTAAAGTAGGGCTAAACTTTACGGAGTCACCTAGTGCAG”, the binding signal is reported as 8870 fluorescence intensity (a.u.).
With “ACTATTACTACCTCAGTTTTGAAATGTATGACGTTGACTTCGGAGTCACCTAGTGCAG” the binding signal was 11000 fluorescence intensity (a.u.).
With “CTCTCTACGGCTAGCTACTCCCATTTGTGGTCAACACCTCCGGAGTCACCTAGTGCAG” the binding signal was 10500 fluorescence intensity (a.u.).
With “GGGTGACGGGAGCAGCGGCGCGCGGGTGGTGGGGCTTGGACGGAGTCACCTAGTGCAG” the binding signal was 10700 fluorescence intensity (a.u.).
For “GCGGCCAGGCCACCTCCAGCTCTTTTCACTCCTGGCTAACCGGAGTCACCTAGTGCAG”, the binding signal was 9500 fluorescence intensity (a.u.).
“ATTTAGTTCTCAACATACCCCTTTTCATCTTTTTGTCAGACGGAGTCACCTAGTGCAG” was tested, and the binding signal was 8840 fluorescence intensity (a.u.).
With “GGAGGCATGATGGCGGCATGGTGGAGGGTGGGGTGACGTGCGGAGTCACCTAGTGCAG” the binding signal was 12000 fluorescence intensity (a.u.).
With “GAGGGAGTATTATCTTCTGAACATATGTTTGACCATTGGACGGAGTCACCTAGTGCAG” the binding signal was 8940 fluorescence intensity (a.u.).
With “ATATTTAAAAAAGTCAACGGCGTCAAACATTTTGAGATAGCGGAGTCACCTAGTGCAG” the binding signal was 9320 fluorescence intensity (a.u.).
“TGCCTCCTTTTGTTTTGCGTCTCCTTATCAGAGTGGATTGCGGAGTCACCTAGTGCAG” was tested, and the binding signal was 8350 fluorescence intensity (a.u.).
With “GTGCTAAAAAGTCAACGGTGTCAAATATTTAGAAATGAAGCGGAGTCACCTAGTGCAG” the binding signal was 21200 fluorescence intensity (a.u.).
With “TTTGACACCGTTGACTTTTTAGTACGTATTTGATCATTCGCGGAGTCACCTAGTGCAG” the binding signal was 33800 fluorescence intensity (a.u.).
In the case of “CGCGCCGCCCGCCGTCCCCATGCCACCGCGCTGCCCGCCGCGGAGTCACCTAGTGCAG”, the binding signal is reported as 10200 fluorescence intensity (a.u.).
In the case of “ACTCTCCCGTTATTGCCGCCACCGGACCGCTAGCTCCGCACGGAGTCACCTAGTGCAG”, the binding signal is reported as 9570 fluorescence intensity (a.u.).
For “TTTGGGGCGCGGGTGGGTGGCTGGGTGCGCGTCGATCGTGCGGAGTCACCTAGTGCAG”, the binding signal was 10900 fluorescence intensity (a.u.).
With “ATGAAATGTTTGTCATTTCTGGTGGGGCTGTTAGTTAATTCGGAGTCACCTAGTGCAG” the binding signal was 9970 fluorescence intensity (a.u.).
“TGAACGCTTCCCTGTGTTTGTGGTTACTGCCTTACTGGTTCGGAGTCACCTAGTGCAG” was tested, and the binding signal was 9210 fluorescence intensity (a.u.).
With “GACCACTAGCAGCCTCGTAACGTTTGCCTCATTTCATCAGCGGAGTCACCTAGTGCAG” the binding signal was 10500 fluorescence intensity (a.u.).
With “CCCTCTTCTCCTTTGCTTGGTCTCGTTTCGTCGCTGTCGTCGGAGTCACCTAGTGCAG” the binding signal was 8260 fluorescence intensity (a.u.).
In the case of “CGGTAGGGCGAGCACGGGTGGGGTTGGTGGTGATTTTTTTCGGAGTCACCTAGTGCAG”, the binding signal is reported as 20800 fluorescence intensity (a.u.).
For “GAGTGTATTTCATCTCAAGTTAGCATGCGAGTTTTTTTTACGGAGTCACCTAGTGCAG”, the binding signal was 8210 fluorescence intensity (a.u.).
“ATTTATAGAGGTTGGGTGTGCATGTGTGGTGAGCATATTTCGGAGTCACCTAGTGCAG” was tested, and the binding signal was 8820 fluorescence intensity (a.u.).
“ATACCCGATCTCATTATTATGAACCAGTTATGTAATAACACGGAGTCACCTAGTGCAG” was tested, and the binding signal was 8020 fluorescence intensity (a.u.).
For “CGTGGTGGTGGTAGGGGAGGGGATGGATGATATGGCGTGACGGAGTCACCTAGTGCAG”, the binding signal was 22400 fluorescence intensity (a.u.).
In the case of “CATGGGAATTTTGGTGGGATGGGGATGGAGAATTGAGCAACGGAGTCACCTAGTGCAG”, the binding signal is reported as 8700 fluorescence intensity (a.u.).
“GTAAGTGTGTGTTCAGTGATGGCTATCGGTGGGTGGGTGGCGGAGTCACCTAGTGCAG” was tested, and the binding signal was 16600 fluorescence intensity (a.u.).

Reference: publication PMC7819943, “Rice protein-binding microarrays: a tool to detect cis-acting elements near promoter regions in rice”
